From the supplement of paper PMC10338343
± gives the standard deviation.

Each sequence was assayed on EfPiwi piRISC loaded with L1MC piRNA (26 nt) (assay: pre-steady-state target cleavage rate (min^-1); auxiliary factor: none (no Gtsf1); guide: L1MC piRNA 5'p-UAACUAAAUACUAUGCAAGCUGUAGG; MIWI and MILI are mouse PIWI proteins and EfPiwi is from a freshwater sponge; tags in brackets are library labels; higher = faster piRNA-guided slicing of the target).
Description: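 Cleave-'n-Seq: a library of target RNAs (target site in constant flanks) at […] was incubated with 1 nM active freshwater sponge Ephydatia fluviatilis Piwi piRISC (synthetic 5'-monophosphorylated piRNA guide) with or without 500 nM EmGtsf1 at 33 °C for 1 min to 16 h. Uncleaved targets were sequenced and the pooled three trials fitted to a burst-and-steady-state model to give the pre-steady-state cleavage rate (min^-1). Sequence is the target site only. Fits with R² ≤ 0 are excluded.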

pre-steady-state target cleavage rate, 0.0179 ± 0.0092:
UCCUGGAUCAGCUUGCAUAGUAUGUAGUUA

pre-steady-state target cleavage rate, 0.00519 ± 0.0044:
UCCUGGAACAGCUUGUAUAGUAUUUAGUUA

pre-steady-state target cleavage rate, < 0.0001:
UCCUGGAUGUCGAAGCAUAGUAUUUAGAUA
UCCUGCUACAGCUUGCAAUCUAUUUUCAAA
UCCUGGAUGUCGAACGUUAAUAUUUAGUUA
UCCUGGAUGUCGAACCAUAGUAGUUUAGUUA
UCCUGCUACAGCUUGCAUACAUAAAUCAAA [g12:g25:cont:t1A]
UCCUCCUACAGCUUGCAUUCUAUUUUCAAA
UCCUGGAACAGCUUGGAUUGUAUUUAGUUA
UCCUGGAUGUCCUUCGUUAGUAUUUAGUUA
UCCUCCUACAGCUUCGUUAGUAUUUAGAAA
UCCUCCUACAGCUUCCAUAGUAUAUAGUUA
UCCUGGAACAGCUUCCAUAGUAUUAAGUUA
UCCUGGAACAGCUUGCUAUCAUAAAUCAAA [g15:g23:cont:t1A]
UCCUGGAUGUCGAACGUAUGUAUUUAGUUU [g2:g11:cont:t1U]
UCCUGCUACAGCUUGGUAAGUAUUUAGAAA
UCCUGGAUGUCGAUGCAUUGAAUUUAGUUA
UCCUGCUACAGCAUCCAUAGUAUUUAGUUA
UCCUGGAUGUCGAACGUAAGUAUUUAUUA
UCCUGGUACAGCUUGCAAUCAUAAAUCAAA [g14:g24:cont:t1A]
UCCUGGAUCACGUUGCAUAGUAUUUAGAAA
UCCUGGAUGUCGUUGCAUGUAUUUAGUUA
UCCUGGUACAGCUUGCAUAGAAUUUACUUA
UCCUGGAUGUCGAAGCAUAGGAUUUAGUUA
UCCUGGAUGUCGAAGCUUAGUAUUUAGUAA
UCCUGGAUGUCGAACGUAUGUUAUUAGUUA
UCCUGGAUGUCGAACCAUUCAAUUUAGUUA
UCCUGGAUGUCCUUGCAAAGUAAUUAGUUA
UCCUGGAUGUCGAAGCAUAGUAUAAUCAAA [g8:g16:cont:t1A]
UCCUGGAAGUGCUUGCAUAGUAUUUAGAAA
UCCUGGAUGUCGAAGGAUAGUAUUUAGUUA
UCCUGGAUGUCCAUGCAUAGUAUAUAGUUA
UCCUGGAUGUCGAUGCAUACUUUUUAGUUA
UCCUGGAUGUCGUUCAUAGUAUUUAGUUA
UCCUGGAUGUCGAAGCAUAGUUAAAUCAAA [g10:g16:cont:t1A]
UCCUGGAUGUCGAUCCAUAGUAUUUACUUA
UCCUGGAUGUCGAUGCAUAGUAUUAUGUUA

pre-steady-state target cleavage rate, 0.00497 ± 0.0037:
UCCUCCUACAGCUUGGAUACUAUUUAGUUA

pre-steady-state target cleavage rate, 0.011 ± 0.0069:
UCCUGGAUCUGCUUGCAUAGUAUAUAGUUA

pre-steady-state target cleavage rate, 0.00821 ± 0.0047:
UCCUGGAUGUGCUUGCAUAGUCUUUAGUUA
